Reference: PubChem BioAssay
Values without a mark were called inactive. The list shows a part of the results. The source made the active and inactive calls.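 How the source made its calls, unless noted: active means mean inhibition above about 50% in the one-dose retest (limit read from the data); inactive means the rest.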

Biological target: Sentrin-specific protease 7 (Homo sapiens) (UniProt Q9BQF6)
Assay: SENP7 protease inhibitors, retest, confirmation, biochemical, luminescence, single concentration (AID 488917)
Conditions: recombinant SENP7, Z-RLRGG-aminoluciferin luminescence, 40 min; at 12.5 µM; active compounds read high

Sequence of Sentrin-specific protease 7 (Homo sapiens) (Q9BQF6 706-1050 limits assumed): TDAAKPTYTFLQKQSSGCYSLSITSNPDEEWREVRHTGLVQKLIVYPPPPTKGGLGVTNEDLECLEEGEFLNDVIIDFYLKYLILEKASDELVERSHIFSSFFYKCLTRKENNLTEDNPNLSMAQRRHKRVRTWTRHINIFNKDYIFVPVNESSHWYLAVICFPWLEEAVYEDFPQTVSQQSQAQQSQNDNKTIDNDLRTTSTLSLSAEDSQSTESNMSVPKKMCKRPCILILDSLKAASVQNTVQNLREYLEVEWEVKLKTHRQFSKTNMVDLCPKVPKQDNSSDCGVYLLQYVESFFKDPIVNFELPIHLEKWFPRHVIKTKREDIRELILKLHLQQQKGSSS

Compound | inhibition
O=c1oc2ccccc2cc1-c1cn(-c2ccccc2)c(=S)[nH]1 | 81.7% (active)
c1ccc2[nH]c(-c3nc4ccccc4[nH]3)nc2c1 | 77.8% (active)
O=C(Nc1nc2ccccc2s1)c1ccc2c(c1)OCO2 | 97.4% (active)
Cc1cccc(/C(N)=N/OC(=O)c2ccccc2Cl)c1 | 102% (active)
Cc1ccc(OCc2nc3ccccc3n2C)cc1 | 79% (active)
Clc1ccc2nc(CSc3ccccc3)cn2c1 | 86.6% (active)
Cc1csc(SCC(=O)Nc2sccc2C#N)n1 | 101% (active)
O=C(Nc1ccc(-c2nnc(-c3ccccc3)o2)cc1)C1CCCO1 (centres undefined) | 38.3%

Biological target: Caspase-3 (Homo sapiens) (UniProt P42574)
Assay: caspase-3 protease inhibitors, confirmation, selectivity assay for SENP inhibitor project, biochemical, single concentration (AID 488918;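 active means mean inhibition above about 50%, limit read from the data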;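 further: plate controls were enzyme with DMSO for no effect and wells without caspase-3 for full effect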)
Conditions: purified caspase-3, Z-DEVD-aminoluciferin luminescence, 60 min; at 12.5 µM; active compounds read high

Sequence of Caspase-3 (Homo sapiens) (P42574 28-227 limits assumed): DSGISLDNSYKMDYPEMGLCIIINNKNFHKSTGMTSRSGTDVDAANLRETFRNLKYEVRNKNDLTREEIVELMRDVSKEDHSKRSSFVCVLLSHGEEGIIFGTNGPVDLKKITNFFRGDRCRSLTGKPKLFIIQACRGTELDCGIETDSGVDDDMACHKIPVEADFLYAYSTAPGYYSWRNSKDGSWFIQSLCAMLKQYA

Compound | inhibition
O=c1oc2ccccc2cc1-c1cn(-c2ccccc2)c(=S)[nH]1 | 81.8% (active)
c1ccc2[nH]c(-c3nc4ccccc4[nH]3)nc2c1 | 77.3% (active)
O=C(Nc1nc2ccccc2s1)c1ccc2c(c1)OCO2 | 84.8% (active)
Cc1cccc(/C(N)=N/OC(=O)c2ccccc2Cl)c1 | 97.2% (active)
Cc1ccc(OCc2nc3ccccc3n2C)cc1 | 68% (active)
Clc1ccc2nc(CSc3ccccc3)cn2c1 | 68.9% (active)
Cc1csc(SCC(=O)Nc2sccc2C#N)n1 | 97.1% (active)
O=C(Nc1ccc(-c2nnc(-c3ccccc3)o2)cc1)C1CCCO1 (centres undefined) | 38.8%

Test system: not listed separately
Assay: luciferase luminescence interference by compounds, confirmation, artefact control for SENP inhibitor project, biochemical, single concentration, SENP8 reaction pre-completed (AID 488919;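 active means mean inhibition above about 50% when retested at one dose, limit read from the data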;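 further: plate controls were DMSO wells with completed reaction for no effect and substrate without enzyme for full effect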)
Conditions: Pre-incubated SENP8/Z-RLRGG-aminoluciferin, at 12.5 µM, active compounds read high

Compound | inhibition
O=c1oc2ccccc2cc1-c1cn(-c2ccccc2)c(=S)[nH]1 | 19.1%
c1ccc2[nH]c(-c3nc4ccccc4[nH]3)nc2c1 | 50.8% (active)
O=C(Nc1nc2ccccc2s1)c1ccc2c(c1)OCO2 | 18.6%
Cc1cccc(/C(N)=N/OC(=O)c2ccccc2Cl)c1 | 96.8% (active)
Cc1ccc(OCc2nc3ccccc3n2C)cc1 | 18.5%
Clc1ccc2nc(CSc3ccccc3)cn2c1 | 70.8% (active)
Cc1csc(SCC(=O)Nc2sccc2C#N)n1 | 94.4% (active)
O=C(Nc1ccc(-c2nnc(-c3ccccc3)o2)cc1)C1CCCO1 (centres undefined) | 8.6%

Biological target: Protein Mdm4 (Homo sapiens) + E3 ubiquitin-protein ligase Mdm2 (Homo sapiens) (UniProt O15151+Q00987)
Assay: retested Mdm2-MdmX interaction blockers, confirmation, cell-based, luminescence, single concentration, set 2 (AID 504601;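 active means mean inhibition of the luminescence signal across two replicates at or above 26 percent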)
Conditions: SaOS-2 split-luciferase Mdm2/MdmX complementation, at 8 µM, active compounds read high

Sequence of Protein Mdm4 (Homo sapiens) + E3 ubiquitin-protein ligase Mdm2 (Homo sapiens) (O15151 whole entry, looked up): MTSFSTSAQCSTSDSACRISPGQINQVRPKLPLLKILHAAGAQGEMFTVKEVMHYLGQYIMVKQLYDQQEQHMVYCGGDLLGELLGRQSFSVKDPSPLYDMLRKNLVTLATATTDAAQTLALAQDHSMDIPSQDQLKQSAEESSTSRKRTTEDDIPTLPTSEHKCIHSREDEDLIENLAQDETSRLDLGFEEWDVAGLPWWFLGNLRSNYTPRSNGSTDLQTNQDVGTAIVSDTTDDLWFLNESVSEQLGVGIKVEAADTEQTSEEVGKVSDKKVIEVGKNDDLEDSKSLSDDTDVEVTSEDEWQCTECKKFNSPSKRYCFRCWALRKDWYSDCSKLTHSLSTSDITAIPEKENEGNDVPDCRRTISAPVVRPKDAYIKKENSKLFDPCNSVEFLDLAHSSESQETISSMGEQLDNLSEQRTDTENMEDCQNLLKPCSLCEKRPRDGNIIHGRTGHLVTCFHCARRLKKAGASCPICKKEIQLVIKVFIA
Sequence of Protein Mdm4 (Homo sapiens) + E3 ubiquitin-protein ligase Mdm2 (Homo sapiens) (Q00987 whole entry, looked up): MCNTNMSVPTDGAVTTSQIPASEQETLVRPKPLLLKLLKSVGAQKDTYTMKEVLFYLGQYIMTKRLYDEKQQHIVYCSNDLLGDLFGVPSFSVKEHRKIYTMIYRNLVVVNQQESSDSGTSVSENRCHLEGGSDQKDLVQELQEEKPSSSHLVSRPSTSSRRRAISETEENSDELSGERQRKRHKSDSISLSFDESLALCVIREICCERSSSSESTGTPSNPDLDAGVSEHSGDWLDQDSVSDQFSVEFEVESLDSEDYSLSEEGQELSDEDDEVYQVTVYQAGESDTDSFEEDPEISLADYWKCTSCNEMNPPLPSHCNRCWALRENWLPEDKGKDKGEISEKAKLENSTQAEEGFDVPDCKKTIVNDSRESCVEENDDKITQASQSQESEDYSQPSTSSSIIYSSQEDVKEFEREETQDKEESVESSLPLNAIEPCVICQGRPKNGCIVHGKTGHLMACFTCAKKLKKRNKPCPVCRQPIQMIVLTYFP

Compound | inhibition
O=c1oc2ccccc2cc1-c1cn(-c2ccccc2)c(=S)[nH]1 | 92% (active)
COc1ccccc1-n1nnnc1S(=O)(=O)Cc1ccc(Cl)cc1 | 103% (active)
C=C(C)C(=O)O[C@H]1C/C(C)=C\C(=O)/C=C(\C)[C@H](O)[C@@H]2OC(=O)C(=C)[C@@H]21 | 103% (active)
COc1ccc2cc1Oc1ccc(cc1)C[C@H]1c3cc(c(OC)cc3CCN1C)Oc1c(O)c(OC)cc3c1[C@H](C2)N(C)CC3 | 104% (active)
NC(N)=N/N=C/c1ccc(OCc2ccc(Cl)cc2Cl)cc1 | 102% (active)
OCCCNc1nccc(-c2cc(Nc3cccc(Cl)c3)ncn2)n1 | 102% (active)

Test system: not listed separately
Assay: inhibition of Brca1/Bard1 split-luciferase complementation, confirmation, counter-screen for Mdm2/MdmX interaction inhibitor project, luminescence, single concentration (AID 504668; call rule not given here)
Conditions: Brca1/Bard1 bimolecular luciferase complementation counterscreen, at 8 µM, active compounds read high

Compound | inhibition
Clc1cccc(Cl)c1OCCOCCNCc1ccccc1 | 33% (active)
COc1ccc(Nc2ncnc3ccc(Br)cc23)c(OC)c1 | 24.3% (active)
CCN1/C(=C\c2ccc3ccccc3[n+]2CC)Sc2cc(C)ccc21 | 25% (active)
COC(=O)Cc1[nH]n(-c2nc3ccccc3s2)c(=O)c1C(C)=Nc1ccc(OC)cc1 | 26.2% (active)
COc1cccc(/C=N/NC(=O)c2[nH]nc3c2CCc2ccccc2-3)c1O | 27% (active)

Test system: not listed separately
Assay: Peg3 promoter reporter inhibitors, retest, confirmation, cell-based, HeLa, luciferase reporter, single concentration (AID 602417;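 active means at 20 µM dose, 40% or more inhibition averaged across four replicates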)
Conditions: HeLa PEG-Prom luciferase reporter, luminescence, overnight; at 20 µM; active compounds read high

Compound | inhibition
COc1ccc(Nc2ncnc3ccc(Br)cc23)c(OC)c1 | 87.9% (active)
COC(=O)Cc1[nH]n(-c2nc3ccccc3s2)c(=O)c1C(C)=Nc1ccc(OC)cc1 | 86.3% (active)
CC(C)(C)c1ccc(Oc2ccc(N)cc2)cc1 | 86.3% (active)
OCCCNc1nccc(-c2cc(Nc3cccc(Cl)c3)ncn2)n1 | 97.6% (active)

Test system: not listed separately
Assay: HIF-2a reporter inhibitor retest, confirmation, luminescence, 786-0 RCC cells (AID 651580;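 active means mean inhibition across four replicates of at least 40 percent at the single tested concentration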)
Conditions: HIF-2a luciferase reporter luminescence, overnight, at 18.8 µM, active compounds read high

Compound | inhibition
COc1ccc(Nc2ncnc3ccc(Br)cc23)c(OC)c1 | 91.3% (active)
COc1ccccc1-n1nnnc1S(=O)(=O)Cc1ccc(Cl)cc1 | 70.5% (active)
COC(=O)Cc1[nH]n(-c2nc3ccccc3s2)c(=O)c1C(C)=Nc1ccc(OC)cc1 | 82.3% (active)
C=C(C)C(=O)O[C@H]1C/C(C)=C\C(=O)/C=C(\C)[C@H](O)[C@@H]2OC(=O)C(=C)[C@@H]21 | 61.8% (active)

Test system: not listed separately
Assay: HIF-1a luciferase reporter signal reduction – MiaPaCa-2 cells, single concentration, counter-screen for HIF-2a inhibitor project, confirmation (AID 651589;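 active means mean inhibition of the reporter signal across four replicates at the single tested dose of 50% or more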)
Conditions: MiaPaCa-2 HIF-1a luciferase reporter, desferoxamine, overnight; at 18.8 µM; active compounds read high

Compound | inhibition
COc1ccc(Nc2ncnc3ccc(Br)cc23)c(OC)c1 | 102% (active)
COc1ccccc1-n1nnnc1S(=O)(=O)Cc1ccc(Cl)cc1 | 102% (active)
COC(=O)Cc1[nH]n(-c2nc3ccccc3s2)c(=O)c1C(C)=Nc1ccc(OC)cc1 | 92.7% (active)
C=C(C)C(=O)O[C@H]1C/C(C)=C\C(=O)/C=C(\C)[C@H](O)[C@@H]2OC(=O)C(=C)[C@@H]21 | 108% (active)

Biological target: COP9 signalosome complex subunit 5 (Homo sapiens) (UniProt Q92905)
Assay: Csn5 deneddylation inhibitors, confirmation, biochemical, fluorescence polarization, single concentration, SCF-Nedd8OG substrate (AID 720654; in the data active means inhibition above about 50%;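 further: 0% = DMSO with enzyme and 100% = no enzyme wells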)
Conditions: Csn5 deneddylation of SCF-Nedd8OG, 90 min, at 16.6 µM, active compounds read high

Sequence of COP9 signalosome complex subunit 5 (Homo sapiens) (Q92905 whole entry, looked up, one chain of several): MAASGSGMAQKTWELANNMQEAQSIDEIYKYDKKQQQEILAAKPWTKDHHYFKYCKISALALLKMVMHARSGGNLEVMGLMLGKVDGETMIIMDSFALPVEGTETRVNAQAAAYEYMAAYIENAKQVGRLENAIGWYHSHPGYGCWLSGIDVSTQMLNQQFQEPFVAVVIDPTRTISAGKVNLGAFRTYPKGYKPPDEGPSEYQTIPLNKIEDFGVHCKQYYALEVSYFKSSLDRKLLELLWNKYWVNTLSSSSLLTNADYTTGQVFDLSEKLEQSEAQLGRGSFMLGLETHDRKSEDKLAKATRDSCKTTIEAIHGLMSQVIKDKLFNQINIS

Compound | inhibition
CCN1/C(=C\c2ccc3ccccc3[n+]2CC)Sc2cc(C)ccc21 | 24%
COc1cccc(/C=N/NC(=O)c2[nH]nc3c2CCc2ccccc2-3)c1O | 20.6%
CC[n+]1cc(C)ccc1/C=C/c1ccc(N(C)C)cc1 | 56.8% (active)

Biological target: 72 kDa type IV collagenase (Homo sapiens) (UniProt P08253)
Assay: MMP-2 protease inhibition counter-screen, confirmation, counter-screen for CSN deneddylation inhibitor project, biochemical, fluorescence, single concentration (AID 720655;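 active means corrected plate-normalized z-score of 5 or more, or -5 or less, or inhibition of 15% or more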;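 further: plate controls were DMSO wells with enzyme for no effect and buffer wells lacking MMP-2 for full effect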)
Conditions: recombinant MMP-2, FRET substrate fluorescence, 60 min; at 16.6 µM

Sequence of 72 kDa type IV collagenase (Homo sapiens) (P08253 whole entry, looked up): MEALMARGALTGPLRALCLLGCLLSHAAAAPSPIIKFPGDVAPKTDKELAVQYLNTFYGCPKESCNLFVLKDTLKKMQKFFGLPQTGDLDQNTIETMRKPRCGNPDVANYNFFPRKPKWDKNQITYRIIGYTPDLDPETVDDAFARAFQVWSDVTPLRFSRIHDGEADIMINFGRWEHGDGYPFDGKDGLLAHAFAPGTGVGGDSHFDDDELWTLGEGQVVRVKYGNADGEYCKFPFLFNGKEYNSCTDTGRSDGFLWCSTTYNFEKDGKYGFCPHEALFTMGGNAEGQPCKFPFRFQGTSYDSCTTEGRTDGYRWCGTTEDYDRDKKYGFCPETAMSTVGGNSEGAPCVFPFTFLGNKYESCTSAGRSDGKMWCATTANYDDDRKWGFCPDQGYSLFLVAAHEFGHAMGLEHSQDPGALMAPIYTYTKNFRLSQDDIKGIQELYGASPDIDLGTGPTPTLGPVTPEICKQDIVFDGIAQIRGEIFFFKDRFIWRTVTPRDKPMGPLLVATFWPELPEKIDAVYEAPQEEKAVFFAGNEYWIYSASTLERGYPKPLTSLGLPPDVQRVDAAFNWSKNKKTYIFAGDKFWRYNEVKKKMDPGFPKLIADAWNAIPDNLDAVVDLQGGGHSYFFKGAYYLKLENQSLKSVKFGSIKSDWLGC

Compound | inhibition
Cn1ccc(=Nc2ccc(NC(=O)c3ccc(N=c4ccn(C)c5ccc([N+](=O)[O-])cc45)cc3)cc2)cc1 | 61.8% (active)
CCN1/C(=C\c2ccc3ccccc3[n+]2CC)Sc2cc(C)ccc21 | -3.14%
COc1cccc(/C=N/NC(=O)c2[nH]nc3c2CCc2ccccc2-3)c1O | 34.7% (active)
CC[n+]1cc(C)ccc1/C=C/c1ccc(N(C)C)cc1 | -78.8% (active)
